Screening data as filed in PubChem.
Only a selection was taken, and hits are over-represented in it overall.
Shiga inhibitor: blocks Shiga toxin action in Vero cells; Vero cells, Shiga toxin protein synthesis inhibition reporter; inhibition, % at 38.7 µM; hit rate 9.2% among 290,000; AID 2315; in the data active = inhibition mostly above about 28%, no sharp cut-off; inactive = mostly below about 43%; also: 0% is about no effect
Tb PYK inh: T. brucei pyruvate kinase inhibition. TbPYK enzyme, Kinase-Glo Plus ATP luminescence, 45 min. AID 624173. hit rate 0.12% among 410,000. Potency, µM (titrated, usually from 76.8 µM), inactives show at the top dose activity, negative = inhibition, hits mostly inhibitors. Q57TT1; active = well fitted curve in the direction sought with a large enough effect; inconclusive = small, poorly fitted or top-dose-only effect, or another doubt; inactive = no such curve, though single readings can be large; an effect the other way counts as inactive or inconclusive; also: potency is read from the fitted curve at half-maximal effect; % is scaled to controls: 0 for no effect and ±100 for the full control effect; nearly all actives have a fitted effect of over 50% in size
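Enzyme and substrate buffer are dispensed first and compound is pin-transferred. ADP at 130 uM final then starts the reaction, which runs 45 min at room temperature. Detection reagent is added for 10 min before luminescence is imaged.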
NS1 inh: inhibitors of influenza NS1 protein function. Potency, µM (titrated, usually from 46.1 µM), for the others: at the top dose activity, positive = more growth. hit rate 0.4% among 270,000; also: potency is read from the fitted curve at half-maximal effect; actives are rising curves; nearly all actives have a fitted effect of over 50% in size
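S. cerevisiae expressing influenza A NS1, grown in glucose, washed, then diluted 1:100 into pH 6.0 -URA galactose medium with 23 nl compound. Growth recovery read as OD600; NS1-free strain serves as control.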
SARS PLpro yeast: inhibitors of SARS-CoV papain-like protease in yeast | AID 485353 | Potency, µM (doses to about 32.9 µM), for inactives: at the highest dose activity, positive = growth rescue, usual class: activators | hit rate 0.19% among 330,000 | S. cerevisiae expressing SARS-CoV PLpro, growth rescue; also: potency is read from the fitted curve at half-maximal effect; 0% is about no effect; nearly all actives have a fitted effect of over 55% in size
Cycloheximide cs: affects cycloheximide protein synthesis inhibition readout, counter-screen. cell reporter, cycloheximide protein synthesis inhibition counterscreen. AID 2314. hit rate 12% among 300,000. max response, %; in the data active = max response mostly above about 13%, no sharp cut-off; inactive = mostly below about 14%; also: read at 38.3 µM for the half of the compounds with a filed dose; 0% is about no effect
LmPK inhibitor: LmPK (Leishmania mexicana) enzyme inhibition. Q27686. purified LmPK, Kinase-Glo ATP luminescence, 1 h. Potency, µM (titrated, usually from 57.5 µM), inactives show at the highest dose activity change, negative = inhibition, hits mostly inhibitors. hit rate 0.37% among 290,000. AID 1721; active = well fitted curve in the direction sought with a large enough effect; inconclusive = small, poorly fitted or top-dose-only effect, or another doubt; inactive = no such curve, though single readings can be large; an effect the other way counts as inactive or inconclusive; also: potency is read from the fitted curve at half-maximal effect; % is scaled to controls: 0 for no effect and ±100 for the full control effect
Target sequence (Q27686 whole entry, looked up): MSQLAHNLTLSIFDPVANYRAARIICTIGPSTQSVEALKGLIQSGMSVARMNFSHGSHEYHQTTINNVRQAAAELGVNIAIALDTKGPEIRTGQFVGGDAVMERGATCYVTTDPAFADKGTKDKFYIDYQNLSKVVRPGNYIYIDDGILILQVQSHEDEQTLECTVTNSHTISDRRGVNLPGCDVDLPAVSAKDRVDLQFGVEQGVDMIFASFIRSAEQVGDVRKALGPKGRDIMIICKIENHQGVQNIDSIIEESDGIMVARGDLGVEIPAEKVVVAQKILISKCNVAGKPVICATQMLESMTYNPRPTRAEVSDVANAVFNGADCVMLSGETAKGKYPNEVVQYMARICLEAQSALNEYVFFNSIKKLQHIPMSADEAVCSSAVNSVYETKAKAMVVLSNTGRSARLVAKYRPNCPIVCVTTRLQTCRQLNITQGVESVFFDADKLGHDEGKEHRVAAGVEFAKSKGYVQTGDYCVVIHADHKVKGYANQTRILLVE
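Kinase-Glo luminescence read after 1 h RT reaction of 0.1 nM LmPK with 0.5 mM PEP and 0.1 mM ADP. Activity scaled between uninhibited and enzyme-free controls.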
Active calls of the source: *; ? = inconclusive; . = no result shown; + = active, no number; [ ] = dose if it differs, or a comment. Unless noted, calls follow the shape of the full dose curve.

SMILES | Shiga inhibitor | Tb PYK inh | NS1 inh | SARS PLpro yeast | Cycloheximide cs | LmPK inhibitor
CC[C@H](C)[C@H](NC(N)=O)C(=O)NCCc1ccc(OC)c(OC)c1 | 3 | 4% | . | 2% | -2 | -3%
CN(C(=O)C1Cc2c(-c3ccc(Cl)cc3)ccnc2O1)c1ccccc1 (centres undefined) | . | 2% | . | . | . | .
Cc1ccnc(NC(=O)c2ccccc2NC(=O)C(C)(C)C)c1 | -2 | -1% | -4% | -9% | 0 | 0%
COCCCN=Cc1c(-c2ccccc2)[nH]n(-c2nc3ccccc3s2)c1=O | 42 | 1% | -42% | -1% | 16* | 1%
O=C(c1ccc(-c2ccc(Cl)cc2Cl)o1)N1CCOCC1 | 80* | -7% | -5% | -2% | 42* | -3%
O=C(Nc1nc(-c2ccc(-c3ccccc3)cc2)cs1)C1CCCO1 (centres undefined) | 16 | 3% | 8% | -2% | 22 | -23%
N=C1/C(=C/c2ccc(OCc3ccccc3)cc2)C(=O)N=C2SC(CC(=O)N3CCOCC3)=NN12 | 32 | 0% | -50% | -10% | 15* | -5%
O=C(NCC1CCCO1)c1ccccc1-c1nc(-c2ccc(Cl)cc2)no1 (centres undefined) | 27 | -5% | -4% | -8% | 12* | 0%
O=C(Nc1ccc(NC(=O)c2ccncc2)cc1)c1ccncc1 | -8 | . | -3% | 0% | -4 | -1%
CC(=O)c1ccc(OCc2cc(C(=O)N(C)CCOc3ccc(C)cc3)no2)cc1 | 81* | -3% | -14% | -7% | 47* | -7%
CC(=O)Nc1ccc2oc(-c3cc(F)c(F)cc3Cl)nc2c1 | 181* | -2% | -1% | -2% | 32* | 1%
Cc1ccc(NC(=O)Nc2nnc(N(C)C3CCCCC3)s2)c(Cl)c1 | . | -1% | . | . | . | .
CC(=O)c1sc(N/N=C2\CC3CC2C(C)C3(C)C)nc1C (centres undefined) | 48* | -19% | 7% | 2% | 34* | 6%
CCN=C=NCCCN(C)C | . | . | 3% | . | . | .
CCCn1nnc(NC(=O)c2ccccc2Br)n1 | 49* | 6% | 7% | 3% | 19 | -8%
CSCCC(=O)Nc1cc(S(=O)(=O)N2CCOCC2)ccc1N1CCN(C)CC1 | 3 | 0% | . | 0% | 10 | 2%
CC(=O)OC[C@@H]1CN(Cc2ccccc2)C[C@H](n2cnc3c(N(C)C(C)C)ncnc32)O1 | . | 3% | . | . | . | .
C/C(CC(=O)N1CCN(C=O)CC1)=N\NC(=O)c1cc2ccccc2cc1O | 5 | 5% | 23% | 14µM* | 2 | 5%
Cc1noc(C)c1CSCC(=O)Nc1nc2ccccc2s1 | 8 | 1% | 0% | -6% | 21* | -6%
COc1ccc(C=O)cc1CSc1ccccn1 | 14 | -13% | 0% | 0% | 11* | 1%
Cn1ncc(Cl)c1C(=O)Nc1ccc2c(c1)OCO2 | 47 | -8% | 2% | 3% | 21* | -5%
COc1ccc2c(c1)CCc1c-2n[nH]c1C(=O)NCCC(C)C | 88* | -1% | 2% | -1% | 43* | -2%
O=C(COC(=O)c1ccc[nH]c1=O)Nc1ccc(N2CCCCC2)cc1 | . | -12% | . | 0% | . | .
CCOC(=O)C1=CCN(S(=O)(=O)c2ccc(C)cc2)C1c1ccccc1F (centres undefined) | . | -7% | . | . | . | .
CCCCOc1ccc(-c2nc(/C=N/c3nccs3)c(O)o2)cc1 | 2 | 7% | 4% | -12% | 2 | 6%
SMILES | Shiga inhibitor | Tb PYK inh | NS1 inh | SARS PLpro yeast | Cycloheximide cs | LmPK inhibitor
COc1ccccc1N1CCN(C(CNC(=O)c2ccc3c(c2)OCO3)c2cccnc2)CC1 (centres undefined) | 26 | 3% | -14% | -11% | 15* | 0%
O=C(COC(=O)COc1ccccc1)NC1CCCC1 | . | 7% | . | 5% | . | .
O=C(Cc1c[nH]c2ccccc12)NCc1ccco1 | -12 | -3% | . | -1% | 2 | -2%
CC(=O)O[C@H]1C(=O)[C@@]2(C)[C@H]([C@H](OC(=O)c3ccccc3)[C@]3(O)C[C@H](OC(=O)[C@H](O)C(NC(=O)c4ccccc4)c4ccccc4)C(C)=C1C3(C)C)[C@]1(OC(C)=O)CO[C@@H]1C[C@@H]2O (some centres undefined) | 1 | -11% | -38% | 0% | 2 | 6%
CC(C)c1ccc(NC(=O)CSC2=Nc3ccccc3C3=NC(CC(=O)NCCc4ccccc4)C(=O)N23)cc1 (centres undefined) | . | -3% | . | . | . | .
O=C(Nc1ccc(OCc2ccccc2)cc1)c1cccnc1 | 41* | -7% | -8% | 2% | 20* | -6%
O=C1NC(c2ccccc2Br)=N/C1=C\c1ccco1 | 125* | -3% | -5% | -3% | 48* | ?
O=C(OCC1(COC(=O)c2cccnc2)CCCC(COC(=O)c2cccnc2)(COC(=O)c2cccnc2)C1O)c1cccnc1 | . | -7% | . | . | . | .
Oc1[nH]c2ccccc2c1N=NC(=S)N1CCOCC1 | 58 | ? | -62% | -5% | 16* | 22µM*
Cc1cnc(NC(=O)C2CCC(C(C)(C)C)CC2)s1 (centres undefined) | 33 | -4% | 8% | -13% | 20* | 12%
O=C(Nc1cccc(Cl)c1)Nc1sccc1-c1nc2ccccc2s1 | 58 | 0% | 11% | -3% | 17 | 5%
O=C(Nc1nnc(CCN2CCCCC2)s1)c1ccccc1 | 40 | -1% | . | -10% | 33* | 4%
O=C(O)CCC(=O)N1CC=C(c2ccccc2)CC1 | 79* | 4% | 5% | 2% | 50* | -1%
Cc1ccc(S(=O)(=O)Nc2ccc(N=Nc3ccc(O)cc3)cc2)cc1 | 21 | -10% | -42% | -66% | 8 | 4%
Cc1cc(C)c2c(CC(=O)N3CCN(c4cccc(Cl)c4)CC3)coc2c1 | . | 2% | . | . | . | .
COc1ccc(NC(=O)c2cc(-c3ccccc3OC)on2)cc1 | 88* | -14% | 2% | 3% | 19* | -1%
O=C(CSc1nc2ccccc2nc1N1CCOCC1)Nc1ccccc1F | 24* | 1% | -14% | 1% | 20* | -2%
CN(C)C(=S)SSC(=S)N(C)C | 12 | 4.5µM* | 9% | -27% | 23* | 1%
Cc1c(N/C=C/C(=O)c2ccc(Cl)cc2)c(=O)n(-c2ccccc2)n1C | 14 | 1% | -189% | -8% | 14 | 2%
COc1ccc(C(=O)C(=NNc2ccccc2)c2ccc(OC)cc2)cc1 | . | 0% | . | . | . | .
O=C(CSc1nnc(-c2ccncc2)o1)Oc1ccccc1 | -9 | -1% | -45% | -8% | -2 | 6%
COc1ccc(Nc2nc(N)c([N+](=O)[O-])c(N3CCCC3)n2)cc1 | -9 | -8% | -7% | -2% | 17* | 1%
CCOC(=O)N1CCc2c(sc3c2c(=O)n(-c2ccc(CC)cc2)c(=O)n3CC(=O)c2ccc(F)cc2)C1 | . | 2% | . | . | . | .
CCOc1cccc2sc(Nc3nc4ccc(NC(C)=O)cc4s3)nc12 | 58* | -8% | 15% | 3% | 27* | 1%
O=C1OC(c2cc(I)c(O)c(I)c2)(c2cc(I)c(O)c(I)c2)c2ccccc21 | -2 | -15% | . | . | 1 | .
O=C(N/N=C/c1ccc(F)cc1)c1ccncc1 | . | -8% | 3% | -7% | 0 | -3%
CC1(c2nc3ccccc3cc2C#N)OCCO1 | . | 0% | . | . | . | .
Cc1ccc(NC(=S)N2CCCC2)cc1 | 77* | 2% | -1% | 0% | 27* | 3%
